In the supplement of paper PMC4466140:

Key:
Assay in all cases: SPOT peptide array binding signal intensity (averaged, normalized) (arbitrary units (background-subtracted, floor 0; scale differs between SH3 domains)); higher = stronger binding of the SH3 domain to the peptide
[1] = molecular target: AgAbp1
Procedure, shortened: (§1)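 Detection of bound protein relied on anti-GST antibody, an HRP anti-mouse secondary and luminol, with imaging and quantification in Genespotter. The bound protein was GST-fused SH3 domains from four yeast species, incubated at 10 μg/ml overnight at 4°C in TBS-based blocking buffer on cellulose membranes carrying synthetic 15-mer peptides with cysteines replaced by serines. Binding signal is normalized, background-subtracted spot intensity averaged over replicates, in arbitrary units that differ between domains.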

[2] = molecular target: AgBbc1
Procedure, shortened: as §1

[3] = molecular target: AgBem1-D1
Procedure, shortened: as §1

[4] = molecular target: AgBzz1-D1
Procedure, shortened: as §1

[5] = molecular target: AgBzz1-D2
Procedure, shortened: as §1

[6] = molecular target: AgCyk3
Procedure, shortened: as §1

[7] = molecular target: AgFus1
Procedure, shortened: as §1

[8] = molecular target: AgHof1
Procedure, shortened: as §1

[9] = molecular target: AgHse1
Procedure, shortened: as §1

[10] = molecular target: AgLsb1
Procedure, shortened: as §1

[11] = molecular target: AgLsb4
Procedure, shortened: as §1

[12] = molecular target: AgMyo5
Procedure, shortened: as §1

[13] = molecular target: AgNbp2
Procedure, shortened: as §1

[14] = molecular target: AgRvs167
Procedure, shortened: as §1

[15] = molecular target: AgSho1
Procedure, shortened: as §1

[16] = molecular target: AgSla1-D1-D2
Procedure, shortened: as §1

[17] = molecular target: AgSla1-D3
Procedure, shortened: as §1

[18] = molecular target: CaAbp1-D1
Procedure, shortened: as §1

[19] = molecular target: CaAbp1-D2
Procedure, shortened: as §1

[20] = molecular target: CaBbc1
Procedure, shortened: as §1

[21] = molecular target: CaBem1-D1
Procedure, shortened: as §1

[22] = molecular target: CaBzz1-D1
Procedure, shortened: as §1

[23] = molecular target: CaBzz1-D2
Procedure, shortened: as §1

[24] = molecular target: CaCyk3
Procedure, shortened: as §1

[25] = molecular target: CaFus1
Procedure, shortened: as §1

[26] = molecular target: CaHof1
Procedure, shortened: as §1

[27] = molecular target: CaHse1
Procedure, shortened: as §1

[28] = molecular target: CaLsb1
Procedure, shortened: as §1

[29] = molecular target: CaLsb4
Procedure, shortened: as §1

[30] = molecular target: CaMyo5
Procedure, shortened: as §1

[31] = molecular target: CaNbp2
Procedure, shortened: as §1

[32] = molecular target: CaRvs167
Procedure, shortened: as §1

[33] = molecular target: CaRvs167-3
Procedure, shortened: as §1

[34] = molecular target: CaSho1
Procedure, shortened: as §1

[35] = molecular target: CaSla1-D1-D2
Procedure, shortened: as §1

[36] = molecular target: CaSla1-D3
Procedure, shortened: as §1

[37] = molecular target: ScAbp1
Procedure, shortened: as §1

[38] = molecular target: ScBbc1
Procedure, shortened: as §1

[39] = molecular target: ScBem1-D1
Procedure, shortened: as §1

[40] = molecular target: ScBzz1-D1
Procedure, shortened: as §1

[41] = molecular target: ScBzz1-D2
Procedure, shortened: as §1

[42] = molecular target: ScCyk3
Procedure, shortened: as §1

[43] = molecular target: ScFus1
Procedure, shortened: as §1

[44] = molecular target: ScHof1
Procedure, shortened: as §1

[45] = molecular target: ScHse1
Procedure, shortened: as §1

[46] = molecular target: ScLsb1
Procedure, shortened: as §1

[47] = molecular target: ScLsb2
Procedure, shortened: as §1

[48] = molecular target: ScLsb3
Procedure, shortened: as §1

[49] = molecular target: ScLsb4
Procedure, shortened: as §1

[50] = molecular target: ScMyo3
Procedure, shortened: as §1

[51] = molecular target: ScMyo5
Procedure, shortened: as §1

[52] = molecular target: ScNbp2
Procedure, shortened: as §1

[53] = molecular target: ScPex13
Procedure, shortened: as §1

[54] = molecular target: ScRvs167
Procedure, shortened: as §1

[55] = molecular target: ScSho1
Procedure, shortened: as §1

[56] = molecular target: ScSla1-D1-D2
Procedure, shortened: as §1

[57] = molecular target: ScSla1-D3
Procedure, shortened: as §1

[58] = molecular target: SpAbp1-D1
Procedure, shortened: as §1

[59] = molecular target: SpBbc1
Procedure, shortened: as §1

[60] = molecular target: SpBzz1-D1
Procedure, shortened: as §1

[61] = molecular target: SpBzz1-D2
Procedure, shortened: as §1

[62] = molecular target: SpCyk3
Procedure, shortened: as §1

[63] = molecular target: SpHof1
Procedure, shortened: as §1

[64] = molecular target: SpHof1-2
Procedure, shortened: as §1

[65] = molecular target: SpHof1-3
Procedure, shortened: as §1

[66] = molecular target: SpHse1
Procedure, shortened: as §1

[67] = molecular target: SpLsb1
Procedure, shortened: as §1

[68] = molecular target: SpLsb4
Procedure, shortened: as §1

[69] = molecular target: SpMyo1
Procedure, shortened: as §1

[70] = molecular target: SpNbp2
Procedure, shortened: as §1

[71] = molecular target: SpPex13
Procedure, shortened: as §1

[72] = molecular target: SpRvs167
Procedure, shortened: as §1

[73] = molecular target: SpSla1-D1-D2
Procedure, shortened: as §1

[74] = molecular target: SpSla1-D3
Procedure, shortened: as §1

VTHRLRISIPGITGR
SPOT peptide array binding signal intensity [1]: 9 | SPOT peptide array binding signal intensity [2]: 193 | SPOT peptide array binding signal intensity [3]: 126 | SPOT peptide array binding signal intensity [4]: 58 | SPOT peptide array binding signal intensity [5]: 136 | SPOT peptide array binding signal intensity [6]: 25 | SPOT peptide array binding signal intensity [7]: 1200 | SPOT peptide array binding signal intensity [8]: 20.8 | SPOT peptide array binding signal intensity [9]: 650 | SPOT peptide array binding signal intensity [10]: 4.5 | SPOT peptide array binding signal intensity [11]: 430 | SPOT peptide array binding signal intensity [12]: 1.75 | SPOT peptide array binding signal intensity [13]: 123 | SPOT peptide array binding signal intensity [14]: 20 | SPOT peptide array binding signal intensity [15]: 146 | SPOT peptide array binding signal intensity [16]: 88 | SPOT peptide array binding signal intensity [17]: 3 | SPOT peptide array binding signal intensity [18]: 286 | SPOT peptide array binding signal intensity [19]: 146 | SPOT peptide array binding signal intensity [20]: 234 | SPOT peptide array binding signal intensity [21]: 36 | SPOT peptide array binding signal intensity [22]: 252 | SPOT peptide array binding signal intensity [23]: 114 | SPOT peptide array binding signal intensity [24]: 39.5 | SPOT peptide array binding signal intensity [25]: 1410 | SPOT peptide array binding signal intensity [26]: 1.75 | SPOT peptide array binding signal intensity [27]: 56.8 | SPOT peptide array binding signal intensity [28]: 1.25 | SPOT peptide array binding signal intensity [29]: 47.5 | SPOT peptide array binding signal intensity [30]: 34 | SPOT peptide array binding signal intensity [31]: 882 | SPOT peptide array binding signal intensity [32]: 640 | SPOT peptide array binding signal intensity [33]: 2060 | SPOT peptide array binding signal intensity [34]: 1000 | SPOT peptide array binding signal intensity [35]: 16 | SPOT peptide array binding signal intensity [36]: 252 | SPOT peptide array binding signal intensity [37]: 9 | SPOT peptide array binding signal intensity [38]: 16.2 | SPOT peptide array binding signal intensity [39]: 33.5 | SPOT peptide array binding signal intensity [40]: 44.5 | SPOT peptide array binding signal intensity [41]: 374 | SPOT peptide array binding signal intensity [42]: 82 | SPOT peptide array binding signal intensity [43]: 1730 | SPOT peptide array binding signal intensity [44]: 1 | SPOT peptide array binding signal intensity [45]: 1450 | SPOT peptide array binding signal intensity [46]: 65 | SPOT peptide array binding signal intensity [47]: 25 | SPOT peptide array binding signal intensity [48]: 327 | SPOT peptide array binding signal intensity [49]: 42 | SPOT peptide array binding signal intensity [50]: ≤ 0 | SPOT peptide array binding signal intensity [51]: 1.75 | SPOT peptide array binding signal intensity [52]: 295 | SPOT peptide array binding signal intensity [53]: 7.5 | SPOT peptide array binding signal intensity [54]: 45.2 | SPOT peptide array binding signal intensity [55]: 946 | SPOT peptide array binding signal intensity [56]: 159 | SPOT peptide array binding signal intensity [57]: 46 | SPOT peptide array binding signal intensity [58]: 95.5 | SPOT peptide array binding signal intensity [59]: 32.8 | SPOT peptide array binding signal intensity [60]: 396 | SPOT peptide array binding signal intensity [61]: ≤ 0 | SPOT peptide array binding signal intensity [62]: 9 | SPOT peptide array binding signal intensity [63]: 353 | SPOT peptide array binding signal intensity [64]: 71 | SPOT peptide array binding signal intensity [65]: 594 | SPOT peptide array binding signal intensity [66]: 526 | SPOT peptide array binding signal intensity [67]: 8.25 | SPOT peptide array binding signal intensity [68]: 42 | SPOT peptide array binding signal intensity [69]: 1 | SPOT peptide array binding signal intensity [70]: 1510 | SPOT peptide array binding signal intensity [71]: 17 | SPOT peptide array binding signal intensity [72]: 68.8 | SPOT peptide array binding signal intensity [73]: ≤ 0 | SPOT peptide array binding signal intensity [74]: 10
